BAZ2B block: blocks human BAZ2B. Q9UIF8. AlphaScreen BAZ2B-H3K14Ac peptide displacement. Potency, µM (top dose mostly 114 µM), without a hit: at the top dose activity change, negative = inhibition, actives largely listed as inhibitors. actives 4.4% (n = 360,000). AID 504333; note: potency is the fitted concentration of half-maximal effect; % is set by controls: 0 for no effect and ±100 for the full control effect; nearly all actives have a fitted effect of over 60% in size
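Protein-peptide AlphaScreen: BAZ2B 50 nM, b-H3K14Ac 50 nM, 1x PBS pH 7.4 + 0.01% Tween-20. Preincubation 30 min RT; cpd 30 min RT (top 110 uM); beads 20 min RT, light-protected.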
G9a inh: blocks human histone lysine methyltransferase G9a | Q96KQ7 | actives 8.8% (n = 350,000) | Potency, µM (titrated, usually from 102 µM), for inactives: at the top dose activity, negative = inhibition, most hits filed as inhibitors | AID 504332 | G9a H3K9 monomethylation, AlphaScreen, 2 h; note: potency is the fitted concentration of half-maximal effect; % is set by controls: 0 for no effect and ±100 for the full control effect; nearly all actives have a fitted effect of over 75% in size
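Using a bead-based AlphaScreen, monomethylated H3K9 product from 2 h room-temperature reactions (G9a 20 nM, peptide 500 nM, SAM 20 uM) was detected with 0.5 ug/mL rabbit anti-H3K9me1 antibody.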
HP1b chromo inh: inhibitors of HP1-beta chromodomain binding to methylated histone tails | AlphaScreen HP1-beta / biotin-H3K9me3 peptide binding | actives 0.56% (n = 390,000) | P83916 | Potency, µM (doses to about 114 µM), for inactives: top-dose activity change, negative = inhibition, usual class: inhibitors | AID 540317; note: potency is the fitted concentration of half-maximal effect; nearly all actives have a fitted effect of over 70% in size
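HP1-beta protein (50 nM final) preincubated 30 min at room temperature with biotinylated H3(1-18)K9me3 peptide (50 nM) in PBS pH 7.4, 0.01% Tween-20, then compound added for 30 min. AlphaScreen streptavidin donor/nickel chelate acceptor beads (10 ug/mL final), 30 min dark, luminescence read.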
JMJD2A Tudor: JMJD2A Tudor domain (human) inhibition. O75164. AlphaScreen JMJD2A-Tudor / H3K4me3 peptide binding. Potency, µM (series often up to 114 µM), for inactives: top-dose activity change, negative = inhibition, actives largely listed as inhibitors. actives 4.4% (n = 390,000); note: potency is the fitted concentration of half-maximal effect; % is set by controls: 0 for no effect and ±100 for the full control effect; nearly all actives have a fitted effect of over 50% in size
Six1-Eya2 blk: blocks human Six1 binding to Eya2. actives 0.56% (n = 360,000). activity change, % (no concentration beside the values). Q15475+O00167. AlphaScreen GST-Six1/His-Eya2 binding, biochemical; active compounds read low. AID 651725; in the data active = activity change below about -65%; inconclusive = mostly about -30% to -63%; note: % is set by controls: 0 for no effect and ±100 for the full control effect
Target sequence (O00167 whole entry, looked up): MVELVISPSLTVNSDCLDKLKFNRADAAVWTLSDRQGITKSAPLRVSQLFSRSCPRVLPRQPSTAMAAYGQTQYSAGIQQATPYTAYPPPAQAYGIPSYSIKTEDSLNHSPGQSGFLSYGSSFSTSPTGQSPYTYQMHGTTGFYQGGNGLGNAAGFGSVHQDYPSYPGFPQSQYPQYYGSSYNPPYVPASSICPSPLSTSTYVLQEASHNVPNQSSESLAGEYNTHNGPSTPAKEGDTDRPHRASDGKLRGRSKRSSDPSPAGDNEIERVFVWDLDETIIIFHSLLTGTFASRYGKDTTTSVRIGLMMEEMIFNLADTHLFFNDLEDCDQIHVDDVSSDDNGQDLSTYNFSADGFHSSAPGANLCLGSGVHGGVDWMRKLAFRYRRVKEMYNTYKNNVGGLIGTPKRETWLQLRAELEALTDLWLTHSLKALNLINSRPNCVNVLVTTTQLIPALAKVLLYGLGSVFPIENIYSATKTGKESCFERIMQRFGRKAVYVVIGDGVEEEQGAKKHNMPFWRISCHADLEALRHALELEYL
Target sequence (Q15475 whole entry, looked up): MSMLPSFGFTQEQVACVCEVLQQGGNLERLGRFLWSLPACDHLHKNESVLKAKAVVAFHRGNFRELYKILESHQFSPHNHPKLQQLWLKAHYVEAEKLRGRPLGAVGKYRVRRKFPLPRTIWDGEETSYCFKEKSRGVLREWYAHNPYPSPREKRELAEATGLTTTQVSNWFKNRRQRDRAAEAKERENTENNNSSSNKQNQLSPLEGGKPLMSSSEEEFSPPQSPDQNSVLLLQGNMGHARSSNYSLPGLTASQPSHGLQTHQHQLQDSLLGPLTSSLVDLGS
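AlphaScreen with GST-Six1 and His-Eya2 (5X mix: 250 nM and 500 nM), glutathione donor and nickel acceptor beads; buffer 50 mM Tris pH 8.0, 300 mM NaCl, 1 mM TCEP; 1 h at 37 C in the dark.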
CtBP-E1A inh: CtBP/E1A binding inhibition; AlphaScreen GST-E1A/His-CtBP binding, 1536-well; active compounds read low; activity change, % (concentration not given with the values); actives 0.49% (n = 340,000); AID 651724; in the data active = activity change below about -65%; inconclusive = mostly about -30% to -63%; note: % is set by controls: 0 for no effect and ±100 for the full control effect
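AlphaScreen with 125 nM GST-E1A and 125 nM His-CtBP (5X stocks) in Tris pH 8.0, 300 mM NaCl, BSA, Tween 20, TCEP. Compounds preincubated 2 h at 37 deg C, then glutathione donor/nickel acceptor beads added for 1 h at 37 deg C in dark.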
Active calls of the source: *; ? = inconclusive; / = no result shown; ! = not active in a repeat; [ ] = dose if it differs, or a comment. The list is not random: actives were taken first. Their share in the collection is about 10%. Unless noted, calls come from the whole dose curve; as a rule, active = well fitted inhibition curve with a large enough effect; inconclusive = small, poorly fitted or top-dose-only effect; inactive = no such curve, though single readings can be large or run the other way.

SMILES	BAZ2B block	G9a inh	HP1b chromo inh	JMJD2A Tudor	Six1-Eya2 blk	CtBP-E1A inh
COc1ccccc1CNC(=O)Nc1nc(C(N)CCc2ccccc2)cs1 (stereo unspecified)	/	/	/	/	-12	-8
CCCN(CCC)S(=O)(=O)c1ccc(N2CCCC2=O)c([N+](=O)[O-])c1	3%	3%[59 µM]	30%	-10%	-5	0
CCOc1ccc(Nc2cc(=O)oc3ccccc23)cc1	71µM*	14%	19%	-15%	1	-10
COC(=O)c1c(NC(=S)Nc2cc(OC)c(Cl)cc2OC)sc2c1CCCCC2	-11%	12%[59 µM]	-38%	50µM*	-17	-2
S=c1[nH]nc(NCCCN2CCOCC2)s1	32µM*	1.3µM*	?	3.5µM*	-2	-6
CCOc1cc(/C=N/NC(=O)C(O)(c2ccccc2)c2ccccc2)ccc1OC(=O)c1ccco1	/	/	-5%	-20%	-3	-5
CCOc1cc(C2CC(=O)NC(SCC)=C2C#N)ccc1O (stereo unspecified)	-4%	50µM*	41%	-4%	-7	6
C#CCn1c2ccccc2c(=O)n1CCOc1ccccc1OC	/	/	/	/	-1	7
O=C(OCC(=O)N1CCc2ccccc21)c1ccc[nH]c1=O	-10%	-16%	0%	14µM*	2	-24
Cc1ccccc1-n1c(-c2ccncc2)n[nH]c1=S	-36%	?	21%	14µM*	4	-2
Cc1ccc(NC(=O)CSc2nnc(-c3ccco3)c(-c3ccco3)n2)cc1	32µM*	?	?	56µM*	?	-22
CSc1sc2ccccc2[n+]1CCCS(=O)(=O)[O-]	-38%	10µM*	6%	89µM*	2	-3
CN(C)c1ccc(/C=N/NC(=O)Cn2nnc3ccccc32)cc1	-27%	14µM*	-1%	-12%	-14	-4
Cc1cc(=S)cc(C)n1CCO	-7%	13µM*	13%	-16%	4	6
On1c(-c2ccc(Cl)cc2Cl)nc2ncccc21	-2%	15%	57%	-8%	10	3
Cc1ccc(F)c(S(=O)(=O)NC(=O)C2(C)CCN2C(=O)c2ccc(C3CCCCC3)cc2)c1 (stereo unspecified)	/	/	/	/	28	33
N#C/C(=C\N1CCOCC1)c1ccccc1	1%	38%[12.7 µM]	14%	-10%	7	7
COc1ccc(OC)c(CCNC(=O)c2cnn(-c3ccccc3Cl)c2C2CCN(C(=O)OC(C)(C)C)CC2)c1	-22%[57.1 µM]	-40%[59 µM]	8%	-31%	/	/
CCOC(=O)N1CCN(CC(O)COc2c(OC)cccc2OC)CC1 (stereo unspecified)	1%	-11%[59 µM]	28%	?	6	3
CCC(C)(C)NC(=O)Cc1ccc(F)cc1	0%	/	48%	-4%	11	-8
CC(NC(=O)Cn1cc(C(=O)C2CC2)c2ccccc21)c1ccccc1 (stereo unspecified)	9%	16%[59 µM]	-5%	79µM*	-1	-5
CC(=O)N1N=C(c2ccc3nccnc3c2)CC1c1ccccc1 (stereo unspecified)	4%	9%	15%	6%	2	0
CCN(CC)c1ccc(NS(=O)(=O)c2ccc3c(c2)CCCN3C(C)=O)c(C)c1	40µM*	11µM*	-5%[57 µM]	50µM*	/	/
CC(NC(=O)CCn1nc(-c2ccc(Cl)cc2)ccc1=O)c1ccccc1 (stereo unspecified)	-24%	0%[59 µM]	42%	-6%	3	3
Cn1c(=O)cc(C(=O)N/N=C/c2ccc(F)cc2)[nH]c1=O	12%	7%	25%	-16%	-3	-9
SMILES	BAZ2B block	G9a inh	HP1b chromo inh	JMJD2A Tudor	Six1-Eya2 blk	CtBP-E1A inh
C=CCn1c(SCC(=O)NCC2CCCO2)nc2c([nH]c3ccccc32)c1=O (stereo unspecified)	-13%	/	36%	1%	-3	0
S=c1[nH]nc(-c2ccccc2Cl)n1CC1CCCO1 (stereo unspecified)	-30%	5µM*	29%	40µM*	6	0
Cc1csc(NC(=O)CSc2nc3[nH]c(=O)cc(O)c3s2)n1	/	/	13%[57 µM]	-11%	18	0
CC1CC(C)CN(S(=O)(=O)c2ccc3c(c2)CCN3C(=O)CCC(=O)O)C1 (stereo unspecified)	1%	/	23%	-5%	9	0
O=c1cc(-c2ccccc2Cl)oc2cc(O)cc(O)c12	-23%	45µM*	22%	-18%	-4	/
O=C(NCC1CCCCC1)c1ccc(=O)[nH]c1	-3%	45µM*	0%	-3%	-4	-3
COc1ccc(-c2csc3ncnc(N4CCN(C(=O)c5ccco5)CC4)c23)cc1	-34%	50µM*	56%	-19%	1	14
CCC(=O)N1CCc2cc(Br)cc(S(=O)(=O)CCC(=O)N3CCN(c4ccc(OC)cc4)CC3)c21	-3%	-44%[59 µM]	3%	-24%	/	/
Cc1ccc(C2C3=C(CCCC3=O)Nc3[nH]c(=S)[nH]c(=O)c32)cc1 (stereo unspecified)	79µM*	-50%[2.33 µM]	-32%	10µM*	-3	1
CS(=O)(=O)N1CCN(C2C3CC4CC(C3)CC2C4)CC1 (stereo unspecified)	-6%	/	?	10µM*	3	-2
O=C(O)c1ccccc1NS(=O)(=O)c1ccc(NN=Cc2ccccc2F)c([N+](=O)[O-])c1	/	/	50µM*	20µM*	-17	-23
COc1ccc(Cn2nnnc2C(c2cccnc2)N2CCN(c3ccc(O)cc3)CC2)cc1 (stereo unspecified)	-1%	?	?	?	-2	-4
S=c1[nH]nc(CCSCc2ccccc2)n1-c1ccccc1	?	3.5µM*	11%	40µM*	-2	/
Cc1cccc(N=C2NC(=O)S/C2=C\c2ccco2)c1	?	22µM*	-21%	40µM*	-22	-12
CC(C)(C)c1ccc(C(=O)NNc2cc(N3CCCCC3)nc(N3CCCCC3)n2)cc1	10µM*	-33%[59 µM]	7.1µM*	?	-9	-11
CCc1ccc(S(=O)(=O)/N=C2/C=C(Sc3ncn[nH]3)C(=O)c3ccccc32)cc1	45µM*	1.4µM*	?	4µM*	-11	0
CCN(CC)S(=O)(=O)c1ccc(N2CCCC2)c(NC(=O)c2ccncc2)c1	-1%	32µM*	49%	-20%	-1	/
Cc1ccc(NC(=O)CCC(=O)N/N=C/c2ccccc2O)cc1	0%	27%	53%	1%	10	/
CCc1ccc2c(c1)/C(=C/C(=O)c1cccs1)C(=O)N2	11µM*	11µM*	-40%	13µM*	-2	-1
Cn1c(=O)c(-c2cccc(Cl)c2)c(O)c2ccccc21	/	/	37%	4%	0	8
CN1CCN(c2ccc([N+](=O)[O-])c(-n3nc(-c4ccccc4)c4ccccc4c3=O)c2)CC1	35µM*	45µM*	-47%	40µM*	?	-29
CCCCC(=O)NC(=S)Nc1ccccc1N1CCCCC1	-6%	17%[59 µM]	16%	-12%	18	7

From PubChem BioAssay
